Screening results deposited in PubChem BioAssay by National Center for Advancing Translational Sciences (NCATS).
ELG1 genotox = qHTS screen for small molecules that induce genotoxicity in human embryonic kidney (HEK293T) cells expressing luciferase-tagged ELG1; Potency, µM (top dose mostly 46 µM), for inactives: at the highest dose activity change, positive = activation, actives largely listed as activators; HEK293T ELG1-luciferase reporter, luminescence, 16 h; AID 504466, 2011; hit rate 1.3% among 330,000; further: % of control where 0% means no effect; nearly all actives have a fitted effect of over 60% in size
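Genotoxicity was scored as increased ELG1-luciferase reporter signal, measured by ONE-Glo luminescence (30 min, room temperature). Compound or vehicle exposure of the HEK293T reporter cells lasted 16 hr at 37°C.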
NPC1 prom act = qHTS Assay for NPC1 Promoter Activators | hit rate 2.4% among 320,000 | Huh7 NPC1 promoter luciferase reporter, 24 h | Potency, µM (titrated, usually from 9.22 µM), inactives show top-dose activation, most hits filed as activators; further: % of control where 0% means no effect; nearly all actives have a fitted effect of over 60% in size
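Huh7 reporter cells (NPC1 promoter driving luciferase) are dosed with compound for 24 h at 37 °C, 5% CO2; luciferase detection reagent is then added and luminescence measured after 10 min at ambient temperature.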
ELG1 DNA repair = qHTS screen for small molecules that inhibit ELG1-dependent DNA repair in human embryonic kidney (HEK293T) cells expressing luciferase-tagged ELG1; HEK293T ELG1-luciferase reporter, luminescence, 16 h; DNA damage induced by 5-fluorouridine; Potency, µM (highest dose often 46.1 µM), without a hit: at the highest dose activity change, negative = inhibition, hits mostly inhibitors; AID 504467, 2011; hit rate 2.3% among 330,000; further: on the % scale 0 is the no-effect control and ±100 the full control effect; nearly all actives have a fitted effect of over 55% in size
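DMSO vehicle served as the neutral condition. Each well held 2,000 cells given 5-fluorouridine plus compound; after 16 hr at 37 °C/5% CO2, ONE-Glo was added and luciferase measured 30 min later.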
FLuc modulator = qHTS profiling assay for firefly luciferase inhibitor/activator using purifed enzyme and Km concentrations of substrates (counterscreen for miR-21 project); purified FLuc, Km substrates, luminescence inhibition; Potency, µM (highest dose often 57.5 µM), without a hit: top-dose activity change, negative = inhibition, most hits filed as inhibitors; hit rate 6.9% among 360,000;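 further: plate controls were vehicle for no effect and reference inhibitor for full effect; nearly all actives have a fitted effect of over 55% in size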
Target sequence (P08659 whole entry, looked up): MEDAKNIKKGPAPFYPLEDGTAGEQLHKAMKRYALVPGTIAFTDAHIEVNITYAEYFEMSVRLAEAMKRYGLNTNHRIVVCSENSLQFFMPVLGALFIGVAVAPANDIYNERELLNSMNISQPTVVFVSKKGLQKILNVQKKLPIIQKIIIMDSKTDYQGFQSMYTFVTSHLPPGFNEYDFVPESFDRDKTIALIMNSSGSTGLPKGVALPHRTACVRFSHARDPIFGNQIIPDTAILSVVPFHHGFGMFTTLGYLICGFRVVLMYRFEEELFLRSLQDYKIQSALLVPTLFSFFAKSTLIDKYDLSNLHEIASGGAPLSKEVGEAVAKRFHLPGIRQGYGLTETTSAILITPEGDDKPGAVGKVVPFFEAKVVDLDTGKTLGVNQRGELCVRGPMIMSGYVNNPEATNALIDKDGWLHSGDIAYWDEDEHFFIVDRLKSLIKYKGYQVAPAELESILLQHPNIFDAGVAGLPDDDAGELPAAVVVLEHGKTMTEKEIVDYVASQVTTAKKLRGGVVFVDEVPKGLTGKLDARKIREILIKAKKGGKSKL
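Purified P. pyralis luciferase, 10 nM final, with Km-level 10 uM D-luciferin and 10 uM ATP in 50 mM Tris acetate pH 7.5, 10 mM Mg acetate, 0.01% Tween-20, 0.05% BSA; 6-point qHTS titration about 60 µM downward; luminescence read.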
Rab9 prom act = qHTS Assay for Rab9 Promoter Activators | Huh7 Rab9 promoter-luciferase reporter, luminescence, 24 h | Potency, µM (titrated, usually from 9.22 µM), for the others: at the highest dose activation, negative = inhibition, usual class: activators | hit rate 2.8% among 320,000; further: % of control where 0% means no effect; nearly all actives have a fitted effect of over 60% in size
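Huh7 reporter line, Rab9 promoter upstream of luciferase. Compound exposure 24 h at 37 °C in reduced-serum medium with 10% FBS. Read-out: luminescence.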
SMN2 splice up = qHTS Assay for Enhancers of SMN2 Splice Variant Expression; hit rate 2.8% among 210,000; HEK293 SMN2-luciferase splicing reporter, luminescence, 30-36 h; Potency, µM (titrated, usually from 46.1 µM), for the others: at the top dose activity change, positive = activation, most hits filed as activators; further: % of control where 0% means no effect; nearly all actives have a fitted effect of over 55% in size
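qHTS luciferase splicing reporter: luminescence rises when SMN2 exon 7 is included in transfected HEK293 cells. Compound exposure lasted 30-36 h at 37C, with 4.5 mM final sodium butyrate as control, followed by a ONE-Glo read.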
An asterisk follows results filed as active; ? = inconclusive; / = no result shown; [ ] = remark or other dose. Hits are enriched below; roughly 9.4% of the tested compounds scored in any of these assays. The call rests on the fitted dose curve; in most records, active means well fitted curve in the direction sought with a large enough effect; inconclusive means small, poorly fitted or top-dose-only effect, or another doubt; inactive means no such curve, though single readings can be large; an effect the other way counts as inactive or inconclusive. Potency means the concentration at half of the fitted maximal effect.

SMILES | ELG1 genotox | NPC1 prom act | ELG1 DNA repair | FLuc modulator | Rab9 prom act | SMN2 splice up
CSc1ccc(CN2CCN(C(=O)CC(C)C)CC2)cc1 | -4.4% | 2.2% | ? | 0.6% | 1.3% | /
Cc1nn(C)c2c1c(C(F)(F)F)cc(=O)n2C(C)C(=O)N1CCN(c2ccccc2)CC1 (configuration not stated) | / | / | / | 6.8% | / | /
O=C(/C=C/c1ccncc1)c1ccc2c(c1)OCCO2 | 11.1% | 0.6% | ? | 12µM* | -3.1% | /
Cc1csc(CNc2ncnc3ccc(-c4ccc5c(ccn5C)c4)cc23)c1 | / | -1.2% | / | ? | -1.8% | /
COc1cccc(/C=N/NC(=O)C(C)n2nnc3ccccc32)c1 (configuration not stated) | 4.9% | -1.5% | 1.5% | -8.5% | -3.3% | -8.4%
CC(NC(=O)CN(c1ccc(Cl)cc1Cl)S(=O)(=O)c1ccccc1)c1ccccc1 (configuration not stated) | / | / | / | -11.3% | / | -15.7%
CCOC(=O)c1sc(=NC(=O)c2ccc(OC)c(OC)c2)n(C)c1C | 11.1% | 12.4% | ? | -18.8% | 10.9% | -4.8%
CCSc1nc(N)nc(-c2cccs2)c1C#N | 20.6µM* | 25.7% | ? | ? | 23.3% | ?
COc1ccccc1-c1ccc(NC2CCCC2)nn1 | ? | 26.4% | ? | 13.5µM* | ? | 11.2µM*
COc1ccccc1NS(=O)(=O)c1cccc(C(=O)N/N=C(\C)c2cccnc2)c1 | 1.4% | -0.6% | -0.1% | 1.6% | 2.4% | /
N=C(c1ccc2ccccc2c1)c1ccccc1Cc1ccccc1 | / | / | / | / | / | -3.8%[9.22 µM]
O=C(Nc1cccc(Cl)c1N1CCCCC1)c1ccc2c(c1)OCCO2 | -0.4% | -5.6% | 0.3% | 3.3% | 2.3% | 16.7%
CCOC(=O)c1c(NC(=O)c2cc(-c3ccc(OC)cc3)on2)sc(C)c1C | / | / | / | -2.4% | / | -1.9%
CC(=O)c1ccc(Nc2nc3ccccc3nc2NS(=O)(=O)c2cccs2)cc1 | -14.4% | 0.0% | 11.6µM* | 19µM* | -4.5% | /
N/C(=N\OC(=O)CCc1ccccc1)c1ccc(Br)cc1 | 14.1% | -4.0% | 6.6% | ? | 0.6% | 6.3%
COc1cccc(-n2c(CN3CCN(c4ccc(C)cc4)C(C)C3)nc3ccc([N+](=O)[O-])cc3c2=O)c1 (configuration not stated) | -3.9% | -0.7% | ? | -1.2% | -2.3% | -26.0%
N#Cc1nc(/C=C/c2ccc(F)cc2)oc1N1CCCCCC1 | / | / | / | -10.2% | / | -0.8%
CCOc1cc(/C=N/n2cnnc2)ccc1O | 0.5% | 3.4% | 0.3% | -7.8% | -1.8% | 7.5%
CCOc1ccc(C2NC(=O)C(C#N)=C(S)N2c2ccc(OC)cc2)cc1OC (configuration not stated) | 0.6% | 2.5% | 16.5% | 21.3µM* | 3.0% | -6.4%
CCN(CC(=O)Nc1ccc(NC(C)=O)cc1)C(=O)c1ccc(N2CCC(C)CC2)c([N+](=O)[O-])c1 | 0.4% | -1.0% | -18.1% | 16.9µM* | -1.4% | /
CCc1nc(-c2ccc(-c3ccc(OC)cc3)nc2OC)no1 | ? | ? | ? | 21.3µM* | ? | ?
Oc1c(Br)cc(Br)cc1-c1nc2ccccc2s1 | / | / | / | 7.57µM* | / | -4.4%
COc1ccc(COc2cc(-c3cccc(OC)c3)nc3ccc(NC(=O)c4ccc(Cl)cc4)cc23)cc1 | -0.8% | -4.0% | ? | -2.5% | -3.8% | -14.1%
Cc1csc(NC(=O)Cc2c[nH]c3ccccc23)n1 | ? | 2.8% | ? | ? | 28.5% | -3.3%
COc1ccc(-c2nsc3c(N4CCCCC4C)ncnc23)cc1 (configuration not stated) | -8.9% | -29.5% | ? | 0.338µM* | -43.7% | -73.0%
SMILES | ELG1 genotox | NPC1 prom act | ELG1 DNA repair | FLuc modulator | Rab9 prom act | SMN2 splice up
COc1cc(C(=O)NCc2ccc(-c3nc4ccccc4s3)cc2)cc(OC)c1OC | ? | 23.0% | ? | 0.601µM* | ? | 17.8µM*
Cc1ccc2oc(-c3ccc(Cl)c(NC(=O)c4cc5ccccc5o4)c3)nc2c1 | / | / | / | 12µM* | / | 6.0%
COC(=O)c1ccc(N/C=C\C(=O)c2ccc3c(c2)OCO3)cc1 | 18.1% | ? | ? | ? | ? | /
O=C(c1cc2cc(Br)ccc2[nH]1)N1CCc2ccccc21 | 1.5% | 5.01µM* | 21.3% | 1.4% | 21.7% | /
Cc1cc(C)c(NC(=O)CS(=O)CC(=O)NC2CCCc3ccccc32)c(C)c1 (configuration not stated) | -2.8% | -1.2% | -12.6% | 0.8% | 2.2% | 2.1%
CCOC(=O)c1cnc(SCc2ccccc2)nc1N | 7.31µM* | 1.58µM* | ? | 2.13µM* | 0.891µM* | 5.62µM*
COc1ccc(Nc2cc(Nc3cccc(OC)c3)ncn2)cc1 | ? | ? | ? | 2.69µM* | ? | /
CCOC(=O)/C=C/c1cnn(-c2ccccc2)c1 | ? | ? | ? | 15.1µM* | ? | /
CCCn1c(=O)n(C)c(=O)c2c(SCC(=O)Nc3cc(C)on3)nc(C(C)(C)C)nc21 | -5.3% | -10.9% | 8.2µM* | -0.4% | -4.4% | /
CSc1ncc(C(=O)NCc2ccc(Cl)cc2)c(C(F)(F)F)n1 | / | / | / | 2.1% | / | /
Cc1ccc(-c2nc(-c3nccc4ccccc34)oc2-c2ccccc2)cc1 | ? | ? | ? | 3.01µM* | 3.16µM* | 3.55µM*
CC1CN(S(=O)(=O)c2cccc(C(=O)N3CCC(C(N)=O)CC3)c2)CC(C)O1 (configuration not stated) | 0.5% | / | 10.6% | / | / | /
CCCCc1ccc(/C(C)=N/Nc2cc(N3CCOCC3)nc(C)n2)cc1 | -10.8% | -5.2% | 0.0% | ? | -0.4% | /
CC(C)CNC(=S)Nc1ccc(S(N)(=O)=O)cc1 | -1.0% | -4.4% | 1.9% | -9.3% | -1.7% | 7.1%
N#Cc1ccc(-c2cccnc2)nc1SCC(=O)c1ccccc1 | 14.9% | ? | ? | ? | 3.16µM* | /
Cc1ccc(-c2nc3cc(N)ccc3o2)cc1Br | 2.91µM* | 1.26µM* | ? | 1.9µM* | 1.78µM* | /
Cc1ccc(NC(=O)c2sc(N)nc2C)cc1 | 20.6µM* | 2.51µM* | ? | 21.3µM* | 2.24µM* | /
O=C1CCN(CCc2ccccc2)CCN1[C@H](CSc1ccccc1)c1ccccc1 | 1.2% | 11.8% | 7.7% | ? | 8.5% | /
Cc1cccc(C)c1OCc1nc2ccccc2c(=O)n1/N=C/c1c[nH]c2ccccc12 | -12.6% | 0.9% | 8.2µM* | -0.6% | -1.3% | /
CCOC(=O)c1sc(NC(=O)Cc2ccc(C)cc2)nc1C | -4.7% | -4.9% | ? | -16.1% | -2.6% | 5.6%
Cc1cc(N/N=C/c2ccccc2)nc(NCc2ccccc2)n1 | -0.4% | -1.6% | ? | 6.01µM* | 3.0% | -3.9%
